Results reported in PubChem BioAssay AID1662 (Broad Institute, 2009).
About 4,000 (1.3%) of roughly 300,000 compounds were called active. What follows is part of a selection rich in actives, with near analogues and random picks from the rest. Unmarked numbers belong to inactive results.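 Rule for the calls: active = mean replicate score, as percent of positive control median, at least 50; inconclusive = mean below 50 but one replicate at or above 50; inactive = mean and every replicate below 50.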

Assay: S. pyogenes SKKanGAS growth inhibitors in kanamycin, primary screen, streptokinase expression inhibitor project, SKKanGAS strain, BacTiter-Glo luminescence (AID 1662);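 note: strain carries kanamycin resistance gene driven by streptokinase promoter and grows in 40 µg/ml kanamycin; loss of luminescence reflects streptokinase promoter inhibition or plain growth inhibition; 0% = median of DMSO wells and 100% = positive control at its reference dose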
Conditions: 6 h, at 7.5 µM, hits give high values
In the case of `O=C(N/N=C/c1cc(Br)c(O)c([N+](=O)[O-])c1)C(O)(c1ccccc1)c1ccccc1`, the inhibition is reported as 4.7%. In the case of `COc1cc(NS(=O)(=O)c2ccc(N/C=C(\C=O)c3nc4cc(Cl)ccc4o3)cc2)nc(OC)n1`, the inhibition is reported as 22%. For `COCCCNC(=O)C1CC(=O)N(CCc2ccc(F)cc2)C1` (stereo not given), the inhibition was 1.79%. `Clc1ccc(Cl)c(Oc2ccc(Oc3nc(Cl)ccc3Cl)cc2)n1` gave an inhibition of -7.12%. With `CC1CCCCN1S(=O)(=O)CCNC(=O)c1ccccc1` (stereo not given) the inhibition was -1.35%. Compound `CC(C)Cn1c(CCC(=O)O)ccc1-c1cccs1` has an inhibition of -8.87%. In the case of `COc1cc2c3c(c1)/C(=C1/SC(=S)NC1=O)C(=O)N3C(C)(C)C=C2C`, the inhibition is reported as 61.3% (active). Work on `CC(=C1C(=O)c2ccccc2C1=O)N1CCN(c2ccccn2)CC1` yielded an inhibition of 1.02%. For `Cc1cc(C)c(NC(=O)c2oc3ccccc3c2COc2ccccc2)c(C)c1`, the inhibition was 58.7% (active). Work on `CC(CNc1ccc([N+](=O)[O-])cc1)NC(=O)c1ccccc1Br` (stereo not given) yielded an inhibition of -0.0993%. For `COC(C/C=C/C(=O)[C@@H](C)OCc1ccccc1)OC`, the inhibition was -2.55%. In the case of `Cc1ccc(-n2[nH]c(C)c(/C=N/NC(=O)c3cccc([N+](=O)[O-])c3)c2=O)cc1C`, the inhibition is reported as 91.5% (active). `CCc1noc(C)c1C(=O)Nc1nc2ccc(OC)cc2s1` gave an inhibition of -6.51%. For `COc1cccc(/C=N/Nc2ncc(C(F)(F)F)cc2Cl)c1O`, the inhibition was 95.9% (active). For `O=C(/C=C/c1cccc([N+](=O)[O-])c1)N1CCN(Cc2ccccc2)CC1`, the inhibition was 2.48%. In the case of `COc1ccc(C2CC(c3ccc(C)cc3)Nc3ncnn32)cc1` (stereo not given), the inhibition is reported as -7.13%. Work on `CNC(=O)c1[nH]cnc1C(=O)N[C@@H](CC(C)C)C(=O)OC(C)(C)C` yielded an inhibition of -5.44%. For `Cc1occc(=O)c1OCc1c(Cl)cccc1Cl`, the inhibition was 1.59%. For `COc1c(O)cc2oc(-c3ccc(O)c(O)c3)cc(=O)c2c1O`, the inhibition was 3.54%. In the case of `CC1=C2C(=O)OC(c3ccoc3)C2(C)CCC1` (stereo not given), the inhibition is reported as -13.7%. For `COc1ccc(C(CNC(=O)c2cccc(NS(=O)(=O)c3ccc(C)c(F)c3)c2)N2CCCC2)cc1` (stereo not given), the inhibition was -16%. With `COc1ccc(S(=O)(=O)NCC(=O)NC2CC2)cc1OC` the inhibition was -2.16%. Work on `Cc1nn(CCCC(=O)NCc2ccccc2Cl)c(=O)c2nccn12` yielded an inhibition of -6.9%. In the case of `O=C(Nc1ccccc1)c1nnsc1S(=O)(=O)c1ccc(Cl)cc1`, the inhibition is reported as 85.8% (active). Compound `CS(=O)(=O)N1CCN(CC(=O)NC2CCCC2)CC1` has an inhibition of -2.39%. `CN1C(=O)C2(OCCCO2)c2cc(Cl)ccc21` showed an inhibition of -1.28%. Compound `O=S(=O)(Nc1ccc(-c2ccc(N3CCOCC3)nn2)cc1)c1cc(Cl)ccc1Cl` has an inhibition of 18.8%. For `Cc1c(Cl)c([N+](=O)[O-])nn1Cc1ccc(C(=O)N/N=C\c2cc(Cl)ccc2O)o1`, the inhibition was 96.5% (active). In the case of `Nc1ccc(S(=O)(=O)Nc2nccc(/C=C/c3ccc(Br)s3)n2)cc1`, the inhibition is reported as 2.22%. In the case of `COc1ccccc1CNS(=O)(=O)c1cc2c3c(c1)CCC(=O)N3CCC2`, the inhibition is reported as -8.56%. Compound `COc1ccc(C(=O)NNC(=S)NC(=O)c2ccccc2[N+](=O)[O-])cc1` has an inhibition of -1.63%. For `OC(CNCCc1ccc(Cl)cc1Cl)COc1ccccc1` (stereo not given), the inhibition was 8.35%. With `Cc1cc(C)cc(C(=O)NC2C(=O)N3C(C(=O)O)=C(CSc4nnc(C)s4)CSC23)c1` (stereo not given) the inhibition was 96.4% (active). Work on `COc1ccc(-n2c(SCC(=O)Nc3ccc4c(c3)OCO4)nnc2C(C)N2CCCCC2)cc1` (stereo not given) yielded an inhibition of -5.05%. In the case of `COc1ccc(S(=O)(=O)NCc2cccnc2)cc1NC(=O)c1ccc(C)cc1`, the inhibition is reported as -12.6%. `Cc1ccccc1Nc1c([N+](=O)[O-])ccc2nonc12` showed an inhibition of 4.67%. For `O=C(Nc1ccccc1F)c1ccc2c(c1)OCO2`, the inhibition was 2.8%. `Cc1ccc(CS(=O)(=O)c2ncc(Cl)c(C(=O)Nc3nnc(C)s3)n2)cc1` gave an inhibition of 2.36%. `O=C(O)c1ccc(Cn2c(=S)[nH]c3cc(Cl)ccc3c2=O)cc1` showed an inhibition of 9.12%. `COc1ccc(-c2cn(-c3ccc(OC)cc3)c(=S)[nH]2)cc1` gave an inhibition of -13.9%. With `Cc1ccc(C2CCN(C(=S)Nc3cccc(Cl)c3)C2)cc1` (stereo not given) the inhibition was 14.8%. For `CCCCCCn1c(SCC(=O)c2ccccc2)nc2c1c(=O)[nH]c(=O)n2C`, the inhibition was 73.3% (active). For `CN(CC(=O)Nc1c(Cl)cccc1Cl)C(=O)CNC(=O)C1CCCCC1`, the inhibition was -1.53%. With `CCCCN=C1C([N+](=O)[O-])=CC=C2C1=NC1(CCCCC1)N2O` the inhibition was 2.56%. For `Cc1ccc(S(=O)(=O)c2ccc(Cl)cc2)cc1S(=O)(=O)NC(C(=O)O)C(C)C` (stereo not given), the inhibition was 0.0508%.
